Source: PubChem BioAssay (National Center for Advancing Translational Sciences (NCATS))
Rows were chosen to be rich in hits. Some 2.4% of all compounds tested hit in one or more screens of this group.
FEN1 inhibitor: qHTS Assay for the Inhibitors of Human Flap endonuclease 1 (FEN1). Recombinant FEN1 flap cleavage, fluorescence, 15 min. AID 588795, 2011. actives 0.35% (n = 390,000). Potency, µM (doses to about 114 µM), hits mostly inhibitors. P39748; note: nearly all actives have a fitted effect of over 65% in size
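Quantitative HTS format: each compound was titrated, incubated with 10 nM nuclease for 15 min at room temperature, then challenged with flap substrate at 50 nM final. Signal change over 15 min gave concentration–effect curves.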
Pol kappa inh: qHTS for Inhibitors of Polymerase Kappa | Potency, µM (highest dose often 107 µM), usual class: inhibitors | DNA polymerase kappa (Homo sapiens), Q9UBT6 | purified Pol kappa, fluorescent DNA synthesis assay, 10 min | actives 0.53% (n = 400,000)
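Pol kappa 10 nM + cpd, 15 min RT; start w/ substrate 50 nM final; fluorescence kinetic read, 0 and 10 min. Neg ctrl: buffer, no enzyme.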
POLI inh: qHTS for Inhibitors of Polymerase Iota; DNA polymerase iota (Homo sapiens), Q9UNA4; Pol iota fluorescent replication assay, 10 min; Potency, µM (top dose mostly 115 µM), hits mostly inhibitors; actives 1% (n = 390,000)
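Pol iota at 10 nM preincubated 15 min with compounds at room temperature; reaction started with fluorescent substrate, 50 nM final. Fluorescence read kinetically at 0 and 10 min; buffer-only wells as negative control.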
Pol eta inh: qHTS for Inhibitors of Polymerase Eta | Potency, µM (doses to about 114 µM), usual class: inhibitors | recombinant Pol eta, fluorescent DNA replication assay | actives 1.2% (n = 390,000) | AID 588591, 2011 | DNA polymerase eta (Homo sapiens), Q9Y253
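Fluorescent replication assay: 50 nM final substrate added after a 15 min room-temperature compound preincubation with 10 nM enzyme. Signal taken at 0 min and again at 10 min.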
Pol beta inh: qHTS Assay for Inhibitors of DNA Polymerase Beta; P06746; Pol beta primer extension/strand displacement, fluorescence kinetic; Potency, µM (highest dose often 114 µM), most hits filed as inhibitors; actives 1.3% (n = 340,000); AID 485314, 2010
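Enzyme-only controls used 10 nM Pol beta; buffer lacking enzyme served as negative control. Compound preincubated 15 min, then 50 nM substrate added; 0 and 10 min reads at room temperature.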
WRN helicase inh: qHTS for Inhibitors of WRN Helicase; Bifunctional 3'-5' exonuclease/ATP-dependent helicase WRN (Homo sapiens), Q14191; WRN helicase unwinding, fluorescent forked duplex, kinetic; Potency, µM (doses to about 114 µM), most hits filed as inhibitors; actives 0.46% (n = 360,000); note: nearly all actives have a fitted effect of over 55% in size
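WRN at 20 nM final preincubated with compound 15 min at room temperature; reaction started with 100 nM fluorophore/quencher forked duplex oligonucleotide and 2 mM ATP final. Unwinding followed kinetically by red fluorescence (ex 525, em 598 nm).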
A number is an active result; ! = a repeat was not active; [ ] = remark or other dose. Calls come from the whole dose curve; as a rule, active = well fitted curve in the direction sought with a large enough effect; inconclusive = small, poorly fitted or top-dose-only effect, or another doubt; inactive = no such curve, though single readings can be large; an effect the other way counts as inactive or inconclusive.

`COc1cc(/C=N/NC(=O)c2ccc(-c3ccccc3)cc2)cc(OC)c1OC` gave FEN1 inhibitor inactive, Pol kappa inh inconclusive, POLI inh inconclusive, Pol eta inh inconclusive, Pol beta inh 35µM and WRN helicase inh inactive.
`COc1ccccc1NC(=O)CSc1nc(O)cc(=O)n1-c1ccccc1OC` gave FEN1 inhibitor inactive, Pol kappa inh inactive, POLI inh 40µM, Pol eta inh inactive, Pol beta inh inconclusive and WRN helicase inh inactive.
c1ccc(-c2nnc3sc(Cc4cccs4)nn23)cc1 was read as FEN1 inhibitor inactive, Pol kappa inh inactive, POLI inh inconclusive, Pol eta inh inactive, Pol beta inh 45µM and WRN helicase inh inactive.
O=C(c1ccccc1)c1cc(Cl)ccc1N1C(=O)C=CC1=O was read as FEN1 inhibitor inactive, Pol kappa inh inactive, POLI inh inactive, Pol eta inh inactive, Pol beta inh inactive and WRN helicase inh 14µM.
Screening Cc1c(O)c2ccccc2n(-c2ccccc2)c1=O returned FEN1 inhibitor inactive, Pol kappa inh inactive, POLI inh inactive, Pol eta inh inactive and WRN helicase inh inactive.
For O=S(=O)(NCc1ccco1)c1ccccc1Br the results were FEN1 inhibitor inactive, Pol kappa inh inactive, POLI inh 89µM!, Pol eta inh inactive, Pol beta inh inconclusive and WRN helicase inh inactive.
`Cc1cccc(C(=O)Nc2nnc(S(=O)(=O)N(C)Cc3ccc(Cl)cc3)s2)c1` gave FEN1 inhibitor inactive, Pol kappa inh inactive, POLI inh 89µM, Pol eta inh inactive and Pol beta inh inactive.
Screening CCc1ccc(-c2ccc(SCC(=O)Nc3nnc(C)s3)nn2)cc1 returned FEN1 inhibitor inactive, Pol kappa inh inactive, POLI inh inactive, Pol eta inh inactive, Pol beta inh 40µM and WRN helicase inh inconclusive.
Screening CCOC(=O)c1ccc(NC(=O)CSCc2ccco2)cc1 returned FEN1 inhibitor inactive, Pol kappa inh inconclusive, POLI inh 25µM, Pol eta inh inconclusive, Pol beta inh inconclusive and WRN helicase inh inconclusive.
`CCC(=O)OC1(C)C(=O)C=C2C=C(c3ccc(C#N)cc3)OC=C2C1=O` (configuration not stated) gave FEN1 inhibitor inconclusive, Pol kappa inh inconclusive, POLI inh 20µM, Pol eta inh 44.7µM and WRN helicase inh inconclusive.
For COC(=O)c1ccc(NC(=O)CC2C(=O)N(c3cccc(OC)c3)C(=O)N2Cc2ccco2)cc1 (configuration not stated) the results were FEN1 inhibitor inactive, Pol kappa inh inactive, POLI inh inactive, Pol eta inh inactive and Pol beta inh inactive.
Screening N#Cc1c(-c2cccs2)nc(SCc2ccc(Cl)cc2)[nH]c1=O returned FEN1 inhibitor inactive, Pol kappa inh inactive, POLI inh inconclusive, Pol eta inh 89.1µM, Pol beta inh 56.2µM and WRN helicase inh inconclusive.
Screening CCCCS(=O)(=O)/C=C\C1C2C=CC(C2)C1S(=O)(=O)CCCC (configuration not stated) returned FEN1 inhibitor inactive, Pol kappa inh inactive, POLI inh inactive, Pol eta inh inactive, Pol beta inh inactive and WRN helicase inh inactive.
Screening COc1ccc(/C=C/c2ccccc2)cc1C1C2C=CCCC2(C)C(=O)N1Cc1ccccc1 (configuration not stated) returned FEN1 inhibitor inactive, Pol kappa inh inactive and POLI inh inactive.
COc1c([N+](=O)[O-])ccc(N)c1N was read as FEN1 inhibitor inactive, Pol kappa inh inactive and POLI inh inactive.
`CC(=O)c1c(O)cccc1O` gave Pol kappa inh inactive.
For COc1cccc(CNC(=O)Cn2nc(C)c3sc4ccccc4c3c2=O)c1OC the results were FEN1 inhibitor inactive, Pol kappa inh inactive, POLI inh inactive, Pol eta inh inactive and Pol beta inh inactive.
Screening O=C(OCC(=O)N1CCN(c2ccccc2)CC1)c1ccc2ncsc2c1 returned FEN1 inhibitor inactive, Pol kappa inh inactive, POLI inh inconclusive, Pol eta inh inconclusive, Pol beta inh 89.1µM and WRN helicase inh inactive.
Screening C#CCOCCOCCOCCNc1nc(N2CCN(C(=O)[C@H](Cc3cc4ccccc4[nH]3)n3cc([C@@H](N)CC(C)C)nn3)CC2)nc(N2CCN(C(=O)[C@H](Cc3cc4ccccc4[nH]3)n3cc([C@@H](N)CC(C)C)nn3)CC2)n1 returned FEN1 inhibitor inactive, Pol kappa inh inactive, POLI inh inconclusive, Pol eta inh inactive, Pol beta inh 28.2µM and WRN helicase inh inactive.
`C/C=C\C=C/C(=O)Nc1cccc(C2=NOC3(C2)C[C@H](C(N)=O)N(C(=O)CC)C3)c1` (some centres not stated) gave FEN1 inhibitor inactive, Pol kappa inh inactive, POLI inh inconclusive, Pol eta inh inconclusive, Pol beta inh inactive and WRN helicase inh inactive.
O=C1CC(C(=O)Nc2ccc(C(=O)O)cc2)C(c2ccccc2)O1 (configuration not stated) was read as FEN1 inhibitor inactive, Pol kappa inh inactive, POLI inh inactive, Pol eta inh inactive, Pol beta inh inactive and WRN helicase inh inactive.
CCc1ccc(OCC(=O)NNC(=O)c2ccc(NC(=O)C3CC3)cc2)cc1 was read as FEN1 inhibitor inactive, Pol kappa inh inactive, POLI inh 79µM, Pol eta inh inconclusive, Pol beta inh 32µM and WRN helicase inh inactive.
For Cc1ccc2[nH]c(C)c(/C=C/c3cc[n+](C)cc3)c2c1 the results were FEN1 inhibitor inconclusive, Pol kappa inh inconclusive, POLI inh inactive, Pol eta inh inactive, Pol beta inh inactive and WRN helicase inh inactive.
`O=c1oc2cc([N+](=O)[O-])ccc2nc1/C=C(\O)c1cccc(Br)c1` gave FEN1 inhibitor 25µM, Pol kappa inh inactive, POLI inh inactive, Pol eta inh inconclusive, Pol beta inh inactive and WRN helicase inh inactive.
O=C1C=CC(=O)N1c1ccc2c(c1)C(NC(=O)C(F)(F)F)c1ccccc1-2 (configuration not stated) was read as FEN1 inhibitor inactive, Pol kappa inh inactive, POLI inh inactive, Pol eta inh inactive and WRN helicase inh 56µM.
Screening NC(=S)N=Nc1c(O)[nH]c2ccc(F)cc12 returned FEN1 inhibitor inactive, Pol kappa inh inactive, POLI inh inactive, Pol eta inh inactive, Pol beta inh inactive and WRN helicase inh inactive.
Screening O=c1cc[nH]c2c1ccc1c(=O)cc[nH]c12 returned FEN1 inhibitor inconclusive, Pol kappa inh inconclusive, POLI inh inconclusive, Pol eta inh 28µM, Pol beta inh inactive and WRN helicase inh inactive[11.6 µM].
Cc1cc2nc(-c3ccc(SCc4ccccn4)nc3)[nH]c2cc1C was read as FEN1 inhibitor inactive, Pol kappa inh inactive, POLI inh 44.7µM, Pol eta inh inactive, Pol beta inh inconclusive and WRN helicase inh inconclusive.
`C(=C1c2ccccc2Oc2ccccc21)c1ccccc1` gave FEN1 inhibitor inactive, Pol kappa inh inactive and POLI inh inactive.
